# Results reported in PubChem BioAssay.
# Several values for one entry are separate records, joined by “and”; a condition that tells them apart may be missing. Identical values can stand only once. Inconclusive results are not listed. Activity calls are given as the source filed them. Unless noted, the limit is not given here; nearly all actives have AC50 up to about 26 µM.
# Experiments:
# [1] = tested on: Aerobactin synthetase IucA (Klebsiella pneumoniae); assay: IucA aerobactin synthetase inhibitors, biochemical, Tocris library, absorbance (AID 1345561; call rule not given here;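 also: 100% = enzyme without compound and 0% = no enzyme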); details: purified IucA enzyme assay, absorbance (OD) read-out; stronger effect = lower value;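 tested at 8 µM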
# [2] = growth inhibition of DIPG glioma cells, dose response, cell-based, SU-DIPG-XVII, MIPE5.0, CellTiter-Glo, qHTS (AID 1347060); details: SU-DIPG-XVII viability, CellTiter-Glo ATP luminescence;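 as to AC50: cells exposed to compound for 48 hours before viability readout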
# [3] = growth inhibition of DIPG glioma cells, dose response, cell-based, JHH-DIPG-1, MIPE4.0, CellTiter-Glo, qHTS (AID 1347062; cut-off not given, nearly all actives have AC50 up to about 27 µM;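 as to AC50: cells exposed to compound for two days before readout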); details: JHH-DIPG-1 viability, CellTiter-Glo ATP luminescence
# [4] = growth inhibition of DIPG glioma cells, dose response, cell-based, SU-DIPG-XIII, MIPE5.0, CellTiter-Glo, qHTS (AID 1347064; cut-off not given, nearly all actives have AC50 up to about 23 µM;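 as to AC50: cells exposed to compound for 48 hours before the viability read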); details: SU-DIPG-XIII viability, CellTiter-Glo ATP luminescence
# [5] = SU-DIPG-VI glioma cell viability, MIPE4.0 library, CellTiter-Glo luminescence, qHTS (AID 1347066; cut-off not given, nearly all actives have AC50 up to about 30 µM;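 also: cells exposed to compound for 48 hours before readout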); details: CellTiter-Glo ATP luminescence
# [6] = JHH-DIPG-1 glioma cell viability, MIPE5.0 library, CellTiter-Glo luminescence, qHTS (AID 1347067); details: JHH-DIPG-1 glioma viability, CellTiter-Glo ATP luminescence;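 also: cells exposed to compound for 48 hours before readout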
# [7] = SU-DIPG-XXV glioma cell viability, MIPE5.0 library, qHTS (AID 1347068; cut-off not given, nearly all actives have IC50 up to about 30 µM;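 as to IC50: cells exposed to compound for 48 hours before viability readout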)
# [8] = sensitizers of A549 cells to miR-34 induction, primary screen, imaging, A549 dox-inducible miR-34, nuclei and caspase counts (AID 1347080;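 active = compounds whose cell count with miR-34 switched on is under 0.7 times the count with it off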); details: A549 miR-34 inducible, Hoechst nuclei count, 48 h
# [9] = modifiers of HSF1 nuclear foci, imaging, Selleck Cancer Library (AID 1347162; in the data active = plate-normalised HSF1 focus index below about 0.46); details: human cells, at 10 µM; SSMD: measured here: HSF1 foci SSMD mean; cell count: measured here: cell number; plate-normalised HSF1 focus index: stronger effect = lower value
# [10] = viability rescue of complex I mutant cybrids, primary screen, cell-based, galactose medium, ATP luminescence (AID 1645843;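 active = z-score of at least 1.8 in each of two replicates, scored against plate mean and spread of sample wells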;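 also: positive z means more ATP and so rescue of galactose-driven cybrid death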); details: complex I mutant cybrid cells, 72 h, stronger effect = higher value
# [11] = growth inhibition of DIPG glioma cells, dose response, cell-based, SU-DIPG-XIII, MIPE4.0, CellTiter-Glo, qHTS (AID 1347061; cut-off not given, nearly all actives have AC50 up to about 37 µM;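 also: cells exposed to compound for 48 hours before readout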); details: SU-DIPG-XIII viability, CellTiter-Glo ATP luminescence
# [12] = liver-stage malaria parasite growth inhibition, primary screen, cell-based, HepG2, luciferase luminescence, HepG2 viability (AID 624349; in the data active = parasite load remaining mostly below about 12%, no sharp cut-off; inactive = mostly above about 10%;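 also: 100% = mean of DMSO negative control wells on the same plate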); details: P. berghei liver stage in HepG2, luciferase luminescence, concentration not given here; parasite load remaining: stronger effect = lower value; viability: measured here: HepG2 viability without parasites
# [13] = survival rescue of mitochondrial mutant cells in low glucose, primary screen, MELAS cybrids, Rieske KO mouse fibroblasts, CellTiter-Glo (AID 1508586;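 active = mean z-score across replicates of 1.96 or higher in either the MELAS or the Rieske mutant cell line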;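 also: z relative to plate mean and SD of compound and empty wells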)
# [14] = stronger effect = lower value, cell number ratio, induced over uninduced
# [15] = measured here: relative caspase fold change +Dox/-Dox
# [16] = measured here: total cells with miR-34 induction, stronger effect = lower value
# [17] = measured here: total cells without miR-34 induction
# [18] = MELAS cybrid survival, CellTiter-Glo 48 h, stronger effect = higher value
# [19] = Rieske KO mouse fibroblast survival, CellTiter-Glo 72 h
structure (smiles),measurement,setting,value
CCOc1ccc(Nc2nc(-c3c(C)nc4ccccn34)cs2)cc1,remaining activity,[1],103% (inactive)
same,AC50,[2],0.0661 µM (active)
same,AC50,[3],16.6 µM (active)
same,AC50,[4],0.059 µM (active)
same,outcome,[5],inactive
same,AC50,[6],0.0525 µM (active)
same,IC50,[7],0.372 µM (active)
same,fold change,[8]; [14],1.03 (inactive)
same,fold change,[8]; [15],1.27
same,cell count,[8]; [16],2200
same,cell count,[8]; [17],2140
same,SSMD,[9],4.16
same,cell count,[9],6300
same,plate-normalised HSF1 focus index,[9],1.25 (inactive)
same,z-score,[10],-0.68 (inactive)
CC(C)[C@H](CO)Nc1nc(Nc2ccc(C(=O)O)c(Cl)c2)c2ncn(C(C)C)c2n1,remaining activity,[1],110% (inactive)
same,outcome,[2],inactive
same,outcome,[11],inactive
same,outcome,[4],inactive
same,AC50,[5],23.5 µM (active)
same,outcome,[6],inactive
same,outcome,[7],inactive
same,fold change,[8]; [14],0.902 (inactive)
same,fold change,[8]; [15],0.706
same,cell count,[8]; [16],8820
same,cell count,[8]; [17],9770
same,z-score,[10],0.185 (inactive)
Cc1cc(I)ccc1Nc1c(C(=O)NOCC2CC2)cc(F)c(F)c1F,parasite load remaining,[12],55.5% (inactive)
same,viability,[12],67.8%
same,remaining activity,[1],104% (inactive)
same,AC50,[2],5.9 µM (active)
same,AC50,[4],6.61 µM (active)
same,AC50,[6],4.17 µM (active)
same,IC50,[7],10.5 µM (active)
same,fold change,[8]; [14],1.12 (inactive)
same,fold change,[8]; [15],1.32
same,cell count,[8]; [16],1290
same,cell count,[8]; [17],1150
same,z-score,[10],-0.65 (inactive)
O=C(O)C1CCCN(CCC=C(c2ccccc2)c2ccccc2)C1 (centres undefined),remaining activity,[1],104% (inactive)
same,outcome,[2],inactive
same,outcome,[11],inactive
same,outcome,[3],inactive
same,outcome,[4],inactive
same,outcome,[5],inactive
same,outcome,[6],inactive
same,outcome,[7],inactive
same,fold change,[8]; [14],0.98 (inactive) and 0.952 (inactive)
same,fold change,[8]; [15],1.12 and 1.07
same,cell count,[8]; [16],9290 and 8980
same,cell count,[8]; [17],9480 and 9430
same,z-score,[10],0.12 (inactive) and 0.13 (inactive)
Oc1ccc2ccccc2c1SSc1c(O)ccc2ccccc12,parasite load remaining,[12],35.3% (inactive)
same,viability,[12],87.1%
same,remaining activity,[1],112% (inactive)
same,AC50,[2],14.8 µM (active)
same,AC50,[3],23.5 µM (active)
same,AC50,[4],14.8 µM (active)
same,AC50,[5],23.5 µM (active)
same,AC50,[6],10.5 µM (active)
same,outcome,[7],inactive
same,fold change,[8]; [14],0.974 (inactive) and 0.952 (inactive) and 0.85 (inactive)
same,fold change,[8]; [15],1 and 0.368 and 2.34
same,cell count,[8]; [16],7700 and 7960 and 7720
same,cell count,[8]; [17],7910 and 8360 and 9070
same,z-score,[13]; [18],2.05 (active)
same,z-score,[13]; [19],-0.0374
same,z-score,[10],-1.38 (inactive) and -0.86 (inactive)
CC(Oc1ccc(O)cc1)(P(=O)(O)O)P(=O)(O)O,remaining activity,[1],115% (inactive)
same,outcome,[2],inactive
same,outcome,[11],inactive
same,outcome,[3],inactive
same,outcome,[4],inactive
same,outcome,[5],inactive
same,outcome,[6],inactive
same,outcome,[7],inactive
same,fold change,[8]; [14],0.98 (inactive)
same,fold change,[8]; [15],0.597
same,cell count,[8]; [16],9020
same,cell count,[8]; [17],9200
same,z-score,[10],-0.285 (inactive)
Nc1ncnc2nc(-c3ccc(N4CCOCC4)nc3)cc(-c3cccc(Br)c3)c12,parasite load remaining,[12],57.8% (inactive)
same,viability,[12],155%
same,remaining activity,[1],93.4% (inactive)
same,outcome,[2],inactive
same,outcome,[3],inactive
same,outcome,[4],inactive
same,outcome,[6],inactive
same,fold change,[8]; [14],0.949 (inactive)
same,fold change,[8]; [15],1.03
same,cell count,[8]; [16],7250
same,cell count,[8]; [17],7640
same,z-score,[10],2.27 (active)
O=c1[nH]nc(Sc2ncc([N+](=O)[O-])s2)n1-c1ccc2c(c1)OCCO2,remaining activity,[1],125% (inactive)
same,AC50,[2],3.72 µM (active)
same,AC50,[11],5.9 µM (active)
same,AC50,[3],5.26 µM (active)
same,AC50,[4],3.72 µM (active)
same,AC50,[5],2.64 µM (active)
same,AC50,[6],2.95 µM (active)
same,IC50,[7],23.5 µM (active)
same,fold change,[8]; [14],1.25 (inactive)
same,fold change,[8]; [15],0.969
same,cell count,[8]; [16],2070
same,cell count,[8]; [17],1660
same,SSMD,[9],-8.15
same,cell count,[9],5980
same,plate-normalised HSF1 focus index,[9],0.592 (inactive)
same,z-score,[10],-0.705 (inactive)
O=C(O)c1ccc2cc(-c3ccc(O)c(C45CC6CC(CC(C6)C4)C5)c3)ccc2c1,remaining activity,[1],120% (inactive)
same,AC50,[2],0.59 µM (active)
same,AC50,[3],5.26 µM (active)
same,AC50,[6],3.72 µM (active)
same,fold change,[8]; [14],1.3 (inactive)
same,fold change,[8]; [15],0.838
same,cell count,[8]; [16],1990
same,cell count,[8]; [17],1530
same,SSMD,[9],1.71
same,cell count,[9],6920
same,plate-normalised HSF1 focus index,[9],1.1 (inactive)
same,z-score,[10],-0.83 (inactive)
NC(=O)c1ccc2[nH]ccc2c1,parasite load remaining,[12],32.8% (inactive)
same,viability,[12],70.2%
same,remaining activity,[1],89.5% (inactive)
same,outcome,[2],inactive
same,outcome,[11],inactive
same,outcome,[3],inactive
same,outcome,[4],inactive
same,outcome,[5],inactive
same,fold change,[8]; [14],1.06 (inactive) and 0.993 (inactive)
same,fold change,[8]; [15],0.967 and 0.869
same,cell count,[8]; [16],10600 and 9670
same,cell count,[8]; [17],10000 and 9740
same,z-score,[10],1.08 (inactive) and 0.045 (inactive)
CCC(C)N(C)C(=O)c1cc2ccccc2c(-c2ccccc2Cl)n1 (centres undefined),remaining activity,[1],91.6% (inactive)
same,outcome,[2],inactive
same,outcome,[3],inactive
same,outcome,[4],inactive
same,outcome,[6],inactive
same,fold change,[8]; [14],0.969 (inactive) and 0.89 (inactive)
same,fold change,[8]; [15],1.99 and 1.15
same,cell count,[8]; [16],8810 and 6770
same,cell count,[8]; [17],9100 and 7610
same,z-score,[10],0.245 (inactive) and 0.79 (inactive)
O=C(O)CCc1ccc(NCc2cccc(Oc3ccccc3)c2)cc1,remaining activity,[1],92.7% (inactive)
same,outcome,[2],inactive
same,outcome,[11],inactive
same,outcome,[3],inactive
same,outcome,[4],inactive
same,outcome,[5],inactive
same,outcome,[6],inactive
same,outcome,[7],inactive
same,SSMD,[9],3.5
same,cell count,[9],6830
same,plate-normalised HSF1 focus index,[9],1.21 (inactive)
same,z-score,[13]; [18],-0.374 (inactive)
same,z-score,[13]; [19],0.82
same,z-score,[10],0.215 (inactive) and -0.155 (inactive)
Cc1ccc(/C=N/NC(=O)c2ccccc2Oc2ccccc2)o1,remaining activity,[1],79% (inactive)
same,outcome,[2],inactive
same,outcome,[3],inactive
same,outcome,[5],inactive
same,outcome,[6],inactive
same,outcome,[7],inactive
same,fold change,[8]; [14],0.862 (inactive)
same,fold change,[8]; [15],1.34
same,cell count,[8]; [16],7340
same,cell count,[8]; [17],8520
same,z-score,[10],-0.2 (inactive)
